In PubChem BioAssay (NCATS):
Results filed as inconclusive are left out. Activity calls are given as the source filed them. Unless noted, calls follow the shape of the dose curve; as a rule, active = well fitted inhibition curve with a large enough effect; inconclusive = small, poorly fitted or top-dose-only effect; inactive = flat fitted curve, though single readings scatter.

What was measured:
[1] = S16 Schwann cell PMP22 intronic element beta-lactamase assay (AID 624044; calls by dose curve; also: nearly all actives have a fitted effect of over 15% in size;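 as to ratio activity, negative = inhibition: 0% = DMSO and -100% = potassium clavulanate positive control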); settings: S16 rat Schwann cells, PMP22 element beta-lactamase FRET, 24 h; ratio activity, negative = inhibition: at 38.3 µM (top of the series)
Procedure, shortened: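 Rat S16 Schwann cells with beta-Lac driven by a PMP22 intronic element, compound-treated 24 h at 37 °C. LiveBLAzer FRET B/G read: 460 nm normalized to potassium clavulanate vs DMSO; 535 nm FRET as viability; concentration-effect curves classified.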

3D7 = assay: qHTS profiling for inhibitors of Plasmodium falciparum proliferation (AID 504749); also: nearly all actives have a fitted effect of over 60% in size;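 as to activity, negative = inhibition: 0% = DMSO vehicle and full inhibition = artemisinin control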; settings: P. falciparum in erythrocytes, SYBR Green DNA, 72 h; series mostly up to 28.7 µM
Procedure, shortened: (§1)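 Three-day growth assay of blood-stage parasites in erythrocytes (0.3% parasitemia, 2.5% hematocrit) at 37 C, 5% CO2, quantified by SYBR Green DNA staining after overnight detergent lysis.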

CP185 = assay: as above; settings: P. falciparum in erythrocytes, SYBR Green DNA, 72 h; series mostly up to 28.7 µM
Procedure, shortened: as §1

CP203 = assay: as above; settings: P. falciparum in erythrocytes, SYBR Green DNA, 72 h; series mostly up to 28.7 µM
Procedure, shortened: as §1

CP211 = assay: as above; settings: P. falciparum in erythrocytes, SYBR Green DNA, 72 h; series mostly up to 28.7 µM
Procedure, shortened: as §1

CP217 = assay: as above; settings: P. falciparum in erythrocytes, SYBR Green DNA, 72 h; series mostly up to 28.7 µM
Procedure, shortened: as §1

CP250 = assay: as above; settings: P. falciparum in erythrocytes, SYBR Green DNA, 72 h; series mostly up to 28.7 µM
Procedure, shortened: as §1

CP252 = assay: as above; settings: P. falciparum in erythrocytes, SYBR Green DNA, 72 h; series mostly up to 28.7 µM
Procedure, shortened: as §1

CP256 = assay: as above; settings: P. falciparum in erythrocytes, SYBR Green DNA, 72 h; series mostly up to 28.7 µM
Procedure, shortened: as §1

CP262 = assay: as above; settings: P. falciparum in erythrocytes, SYBR Green DNA, 72 h; series mostly up to 28.7 µM
Procedure, shortened: as §1

CP265 = assay: as above; settings: P. falciparum in erythrocytes, SYBR Green DNA, 72 h; series mostly up to 28.7 µM
Procedure, shortened: as §1

CP291 = assay: as above; settings: P. falciparum in erythrocytes, SYBR Green DNA, 72 h; series mostly up to 28.7 µM
Procedure, shortened: as §1

CP305 = assay: as above; settings: P. falciparum in erythrocytes, SYBR Green DNA, 72 h; series mostly up to 28.7 µM
Procedure, shortened: as §1

CP315 = assay: as above; settings: P. falciparum in erythrocytes, SYBR Green DNA, 72 h; series mostly up to 28.7 µM
Procedure, shortened: as §1

CP335 = assay: as above; settings: P. falciparum in erythrocytes, SYBR Green DNA, 72 h; series mostly up to 28.7 µM
Procedure, shortened: as §1

DIV30 = assay: as above; settings: P. falciparum in erythrocytes, SYBR Green DNA, 72 h; series mostly up to 28.7 µM
Procedure, shortened: as §1

ECU = assay: as above; settings: P. falciparum in erythrocytes, SYBR Green DNA, 72 h; series mostly up to 28.7 µM
Procedure, shortened: as §1

HB3 = assay: as above; settings: P. falciparum in erythrocytes, SYBR Green DNA, 72 h; series mostly up to 28.7 µM
Procedure, shortened: as §1

N140 = assay: as above; settings: P. falciparum in erythrocytes, SYBR Green DNA, 72 h; series mostly up to 28.7 µM
Procedure, shortened: as §1

TAB113 = assay: as above; settings: P. falciparum in erythrocytes, SYBR Green DNA, 72 h; series mostly up to 28.7 µM
Procedure, shortened: as §1
Potency is read from the fitted curve at half-maximal effect.

CC(CO)NC(=O)C1C=C2c3cccc4[nH]cc(c34)CC2N(C)C1 (stereo not drawn)
inactive: Potency [1] | Potency (3D7) | Potency (CP185) | Potency (CP203) | Potency (CP211) | Potency (CP217) | Potency (CP250) | Potency (CP252) | Potency (CP256) | Potency (CP262) | Potency (CP265) | Potency (CP291) | Potency (CP305) | Potency (CP315) | Potency (CP335) | Potency (DIV30) | Potency (ECU) | Potency (HB3) | Potency (N140) | Potency (TAB113)

CC(=O)[C@H]1CC[C@H]2C3CC[C@H]4C[C@H](O)CC[C@]4(C)C3CC[C@]12C (stereo partly drawn)
inactive: Potency [1] | Potency (3D7) | Potency (CP185) | Potency (CP203) | Potency (CP211) | Potency (CP217) | Potency (CP250) | Potency (CP252) | Potency (CP256) | Potency (CP262) | Potency (CP265) | Potency (CP291) | Potency (CP305) | Potency (CP315) | Potency (CP335) | Potency (DIV30) | Potency (ECU) | Potency (HB3) | Potency (N140) | Potency (TAB113)

COC(C(=O)C(O)C(C)O)C1Cc2cc3cc(OC4CC(OC5CC(O)C(OC)C(C)O5)C(OC(C)=O)C(C)O4)c(C)c(O)c3c(O)c2C(=O)C1OC1CC(OC2CC(OC3CC(C)(O)C(OC(C)=O)C(C)O3)C(O)C(C)O2)C(O)C(C)O1 (stereo not drawn)
active: Potency [1] 79.4 nM | Potency (3D7) 631 nM | Potency (CP185) 1260 nM | Potency (CP203) 4780 nM | Potency (CP217) 1780 nM | Potency (CP250) 2000 nM | Potency (CP252) 2000 nM | Potency (CP256) 2510 nM | Potency (CP262) 3380 nM | Potency (CP265) 2240 nM | Potency (CP291) 2130 nM | Potency (CP305) 2390 nM | Potency (CP335) 338 nM | Potency (ECU) 1000 nM | Potency (HB3) 355 nM | Potency (N140) 1000 nM | Potency (TAB113) 708 nM

CC1CC[C@@]2(NC1)OC1CC3C4CC[C@@H]5CC(O)CC[C@@]5(C)C4CC[C@]3(C)C1C2C (stereo partly drawn)
active: Potency (ECU) 12600 nM
inactive: Potency [1] | Potency (3D7) | Potency (CP185) | Potency (CP203) | Potency (CP211) | Potency (CP250) | Potency (CP252) | Potency (CP262) | Potency (CP291) | Potency (CP305) | Potency (CP315) | Potency (TAB113)

C#CCN1CC(=O)N(COC(=O)[C@@H]2[C@@H](C=C(C)C)C2(C)C)C1=O
inactive: Potency [1] | Potency (3D7) | Potency (CP185) | Potency (CP203) | Potency (CP211) | Potency (CP217) | Potency (CP250) | Potency (CP252) | Potency (CP256) | Potency (CP262) | Potency (CP265) | Potency (CP291) | Potency (CP305) | Potency (CP315) | Potency (CP335) | Potency (DIV30) | Potency (ECU) | Potency (HB3) | Potency (N140) | Potency (TAB113)

CCCCCCC(=O)O[C@H]1CC[C@H]2[C@@H]3CCC4CC(=O)C=C(C)[C@]4(C)[C@H]3CC[C@]12C (stereo partly drawn)
active: Potency (3D7) 11200 nM | Potency (CP335) 8490 nM | Potency (HB3) 11200 nM
inactive: Potency [1] | Potency (CP185) | Potency (CP203) | Potency (CP211) | Potency (CP217) | Potency (CP250) | Potency (CP252) | Potency (CP256) | Potency (CP262) | Potency (CP265) | Potency (CP291) | Potency (CP305) | Potency (CP315) | Potency (DIV30) | Potency (ECU) | Potency (N140) | Potency (TAB113)

CCN(CC)C(=O)N[C@@H]1C=C2c3cccc4[nH]cc(c34)C[C@H]2N(C)C1
active: Potency (CP265) 10000 nM | Potency (DIV30) 8490 nM | Potency (N140) 12600 nM | Potency (TAB113) 7940 nM
inactive: Potency [1] | Potency (CP203) | Potency (CP315)

O=[N+]([O-])OC1CO[C@H]2C(O[N+](=O)[O-])COC12 (stereo partly drawn)
inactive: Potency [1] | Potency (3D7) | Potency (CP185) | Potency (CP203) | Potency (CP211) | Potency (CP217) | Potency (CP250) | Potency (CP252) | Potency (CP256) | Potency (CP262) | Potency (CP265) | Potency (CP291) | Potency (CP305) | Potency (CP315) | Potency (CP335) | Potency (DIV30) | Potency (ECU) | Potency (HB3) | Potency (N140) | Potency (TAB113)

CCC/C=C/C=C/C(=O)OC1/C(=C/C(=O)OC)CC2CC(C(C)O)OC(=O)CC(O)CC3CC(OC(C)=O)C(C)(C)C(O)(CC4C/C(=C/C(=O)OC)CC(/C=C\C(C)(C)C1(O)O2)O4)O3 (stereo not drawn)
active: ratio activity, negative = inhibition [1] -43.6% | Potency (3D7) 2820 nM | Potency (CP185) 1000 nM | Potency (CP217) 794 nM | Potency (CP250) 1000 nM | Potency (CP252) 1260 nM | Potency (CP256) 1260 nM | Potency (CP265) 1410 nM | Potency (CP291) 2690 nM | Potency (CP305) 1900 nM | Potency (CP335) 1900 nM | Potency (DIV30) 1070 nM | Potency (ECU) 1260 nM | Potency (HB3) 2240 nM | Potency (N140) 1120 nM | Potency (TAB113) 1780 nM

CN(C)[C@@H](Cc1ccccc1)c1ccccc1
inactive: Potency [1] | Potency (3D7) | Potency (CP185) | Potency (CP203) | Potency (CP211) | Potency (CP217) | Potency (CP250) | Potency (CP252) | Potency (CP256) | Potency (CP262) | Potency (CP265) | Potency (CP291) | Potency (CP305) | Potency (CP315) | Potency (CP335) | Potency (DIV30) | Potency (ECU) | Potency (HB3) | Potency (N140) | Potency (TAB113)

CC(C)CCC(=O)OC1CCC2C3CCC4=CC(=O)CC[C@]4(C)C3CC[C@]12C (stereo partly drawn)
inactive: Potency (CP203) | Potency (CP211) | Potency (CP262) | Potency (CP305) | Potency (CP315) | Potency (DIV30)
active: Potency (CP185) 10000 nM | Potency (CP250) 10000 nM | Potency (CP256) 7940 nM | Potency (CP265) 7940 nM | Potency (ECU) 10000 nM | Potency (TAB113) 7080 nM

CN(C)C1C(=O)C(C(N)=O)C(=O)C2(O)C(=O)C3C(=O)c4c(O)cccc4C(C)(O)C3C(O)C12 (stereo not drawn)
inactive: Potency [1] | Potency (CP185) | Potency (CP203) | Potency (CP211) | Potency (CP217) | Potency (CP250) | Potency (CP252) | Potency (CP256) | Potency (CP262) | Potency (CP265) | Potency (CP305) | Potency (ECU) | Potency (N140) | Potency (TAB113)
active: Potency (CP335) 6010 nM

CC(C)=O
inactive: Potency [1]

CNC1=CN(O)C(c2ccccc2)=c2cc(Cl)ccc2=N1
inactive: Potency [1]

CC[C@]1([C@H]2O[C@@H]([C@@H]3O[C@](O)(CO)[C@@H](C)C[C@H]3C)C[C@H]2C)CC[C@@H]([C@]2(C)CC[C@@]3(C[C@@H](O)[C@@H](C)[C@@H]([C@H](C)[C@H](OC)[C@H](C)C(=O)O)O3)O2)O1
active: Potency [1] 562 nM
